Measurements taken from PubChem BioAssay (Tox21).
Several values for one entry are separate records, joined by “and”; a condition that tells them apart may be missing. Equal entries are not always repeated. Unmarked numbers belong to inactive results. A call without a number means that no potency is given here. Activity calls are given as the source filed them. Unless noted, the call rests on the fitted dose curve; in most records, active means well fitted curve in the direction sought with a large enough effect in the repeat runs; inconclusive means weak or mixed curves; inactive means no such curve, though single readings can be large; an effect the other way counts as inactive or inconclusive.

Key:
[1] = qHTS assay to identify small molecule antagonists of the thyroid receptor (TR) signaling pathway - cell viability counter screen (AID 743064); further: nearly all actives have a fitted effect of over 50% in size; further: potency means the concentration at half of the fitted maximal effect
How it was run: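 In-well cytotoxicity read by CellTiter-Fluor (30 min, 37 C) following 23.5 h exposure of GH3 cells bearing a TRE-luciferase sensor. Compounds were added alongside 1 nM (final) T3 to drive TR transactivation.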

[2] = qHTS assay to identify small molecule antagonists of the thyroid receptor (TR) signaling pathway (AID 743065); further: nearly all actives have a fitted effect of over 55% in size; further: potency means the concentration at half of the fitted maximal effect
How it was run: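 GH3.TRE-Luc rat pituitary cells carrying two TR response elements driving luciferase were plated for 4 h, given compound plus 1 nM T3 (final), and incubated 23.5 h at 37 C. ONE-Glo luminescence measured reporter inhibition; CellTiter-Fluor fluorescence tracked cytotoxicity.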

[3] = tested on: thyroid hormone receptor (rat, GH3 cells); test: qHTS assay to identify small molecule agonists of the thyroid receptor (TR) signaling pathway (AID 743066; calls by dose curve)
[4] = qHTS assay to identify small molecule antagonists of the estrogen receptor alpha (ER-alpha) signaling pathway - cell viability counter screen (AID 743074; calls by dose curve; further: nearly all actives have a fitted effect of over 45% in size; further: potency means the concentration at half of the fitted maximal effect)
[5] = qHTS assay to identify small molecule antagonists of the estrogen receptor alpha (ER-alpha) signaling pathway using the BG1 cell line - cell viability counter screen (AID 743081);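 further: compound given together with 17beta-estradiol as the ER stimulus; nearly all actives have a fitted effect of over 45% in size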; further: potency means the concentration at half of the fitted maximal effect
Aromatase (Homo sapiens) = Aromatase (Homo sapiens) (UniProt P11511); test: qHTS assay to identify aromatase inhibitors (AID 743083); further: nearly all actives have a fitted effect of over 55% in size; further: potency means the concentration at half of the fitted maximal effect
Chain of Aromatase (Homo sapiens) (P11511 whole entry, looked up): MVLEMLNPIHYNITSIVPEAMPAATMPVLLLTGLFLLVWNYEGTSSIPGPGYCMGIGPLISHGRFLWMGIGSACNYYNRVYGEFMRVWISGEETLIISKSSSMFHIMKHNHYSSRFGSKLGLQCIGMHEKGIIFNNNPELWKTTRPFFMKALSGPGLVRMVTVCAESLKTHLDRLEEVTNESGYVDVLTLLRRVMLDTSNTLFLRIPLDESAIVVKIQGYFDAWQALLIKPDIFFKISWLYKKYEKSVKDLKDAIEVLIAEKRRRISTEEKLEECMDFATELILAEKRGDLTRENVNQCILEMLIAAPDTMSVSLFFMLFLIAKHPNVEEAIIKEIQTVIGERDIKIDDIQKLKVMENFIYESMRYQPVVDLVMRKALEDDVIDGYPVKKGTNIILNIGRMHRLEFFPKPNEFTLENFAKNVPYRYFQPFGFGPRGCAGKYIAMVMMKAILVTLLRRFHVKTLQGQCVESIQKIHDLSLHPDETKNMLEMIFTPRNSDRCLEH

[6] = qHTS assay to identify aromatase inhibitors - cell viability counter screen (AID 743084);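 further: cells stimulated with testosterone during compound exposure; nearly all actives have a fitted effect of over 55% in size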; further: potency means the concentration at half of the fitted maximal effect
[7] = biological target: Aryl hydrocarbon receptor (Homo sapiens) (UniProt P35869); test: qHTS assay to identify small molecule that activate the aryl hydrocarbon receptor (AhR) signaling pathway (AID 743085);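 further: HG2L7.5c1 human HepG2 liver cells with stably integrated DRE-driven firefly reporter; nearly all actives have a fitted effect of over 15% in size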
Chain of Aryl hydrocarbon receptor (Homo sapiens) (P35869 whole entry, looked up): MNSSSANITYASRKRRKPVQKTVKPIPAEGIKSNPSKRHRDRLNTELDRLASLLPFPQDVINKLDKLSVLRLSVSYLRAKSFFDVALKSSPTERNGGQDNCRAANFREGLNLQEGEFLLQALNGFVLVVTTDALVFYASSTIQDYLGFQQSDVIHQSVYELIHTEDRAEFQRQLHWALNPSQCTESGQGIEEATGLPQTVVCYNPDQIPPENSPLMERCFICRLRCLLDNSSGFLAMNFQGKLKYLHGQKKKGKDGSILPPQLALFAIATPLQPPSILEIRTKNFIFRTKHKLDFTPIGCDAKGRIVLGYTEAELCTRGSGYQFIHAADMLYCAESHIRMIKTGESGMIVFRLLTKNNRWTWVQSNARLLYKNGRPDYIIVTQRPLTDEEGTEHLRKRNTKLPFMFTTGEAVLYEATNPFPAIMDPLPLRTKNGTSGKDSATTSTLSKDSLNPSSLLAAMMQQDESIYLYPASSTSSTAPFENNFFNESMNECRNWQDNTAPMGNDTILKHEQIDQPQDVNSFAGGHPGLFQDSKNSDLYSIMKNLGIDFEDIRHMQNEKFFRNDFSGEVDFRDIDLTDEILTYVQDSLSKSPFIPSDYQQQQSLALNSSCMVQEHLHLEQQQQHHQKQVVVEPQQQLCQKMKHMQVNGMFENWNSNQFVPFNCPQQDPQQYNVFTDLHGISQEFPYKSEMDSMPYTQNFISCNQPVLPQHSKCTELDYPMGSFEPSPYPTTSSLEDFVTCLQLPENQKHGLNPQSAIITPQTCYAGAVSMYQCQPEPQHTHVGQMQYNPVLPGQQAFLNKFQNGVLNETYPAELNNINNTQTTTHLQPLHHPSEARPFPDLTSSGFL
How it was run: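 Luminescence (ONE-Glo) from a dioxin-responsive-element luciferase reporter in HG2L7.5c1 HepG2 cells after 24 hr compound exposure at 37C; viability measured by CellTiter-Fluor fluorescence beforehand.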

[8] = qHTS assay to identify small molecule that activate the aryl hydrocarbon receptor (AhR) signaling pathway - cell viability counter screen (AID 743086); further: nearly all actives have a fitted effect of over 45% in size; further: potency means the concentration at half of the fitted maximal effect
How it was run: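 HepG2-AhR-luc (HG2L7.5c1) cells, 4000/well, were preincubated 5 h at 37C, exposed to compound in qHTS format for 24 hr at 37C, then given CellTiter-Fluor for 30 min; viability was read as fluorescence in the reporter wells.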

[9] = biological target: Peroxisome proliferator-activated receptor gamma (Homo sapiens) (UniProt P37231); test: qHTS assay to identify small molecule agonists of the peroxisome proliferator-activated receptor gamma (PPARg) signaling pathway (AID 743094; active means well fitted activation curve with a large enough effect in the signal ratio in the repeat runs, not every such curve was filed as active; inconclusive means weak or mixed curves, or effect the other way; inactive means no such curve, though single readings can be large or run the other way; the % refers to the signal ratio; further: potency means the concentration at half of the fitted maximal effect)
Chain of Peroxisome proliferator-activated receptor gamma (Homo sapiens) (P37231 whole entry, looked up): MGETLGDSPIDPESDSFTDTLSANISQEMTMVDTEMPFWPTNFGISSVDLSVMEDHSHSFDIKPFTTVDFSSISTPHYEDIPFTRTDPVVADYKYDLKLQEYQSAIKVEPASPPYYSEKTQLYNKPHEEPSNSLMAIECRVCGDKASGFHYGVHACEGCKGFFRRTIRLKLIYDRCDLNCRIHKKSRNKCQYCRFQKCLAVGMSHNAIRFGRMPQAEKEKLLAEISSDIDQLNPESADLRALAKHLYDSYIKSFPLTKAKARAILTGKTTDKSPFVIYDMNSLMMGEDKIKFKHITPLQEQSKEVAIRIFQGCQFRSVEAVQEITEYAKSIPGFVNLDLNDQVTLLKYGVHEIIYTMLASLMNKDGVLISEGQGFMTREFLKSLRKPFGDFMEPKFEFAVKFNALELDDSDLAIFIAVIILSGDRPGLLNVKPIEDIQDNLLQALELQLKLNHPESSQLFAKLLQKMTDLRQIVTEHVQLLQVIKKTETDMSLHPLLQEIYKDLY
How it was run: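 Following 5 h plating at 37C, PPARg-bla HEK293H cells receive compound or DMSO for 17 h; fluorescence intensity is recorded after LiveBLAzer B/G loading for 1 h at room temperature.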

[10] = qHTS assay to identify small molecule antagonists of the peroxisome proliferator-activated receptor gamma (PPARg) signaling pathway - cell viability counter screen (AID 743194); further: nearly all actives have a fitted effect of over 55% in size; further: potency means the concentration at half of the fitted maximal effect
How it was run: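 PPARg-UAS-bla HEK293H cells were plated, rested 5 h at 37 C, then treated with compounds plus rosiglitazone (50 nM final) for 17 h at 37 C; viability was then read by CellTiter-Glo luminescence after 30 min at room temperature.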

[11] = qHTS assay for small molecule agonists of the antioxidant response element (ARE) signaling pathway (AID 743202; active means well fitted activation curve with a large enough effect in the signal ratio in the repeat runs, not every such curve was filed as active; inconclusive means weak or mixed curves, or effect the other way; inactive means no such curve, though single readings can be large or run the other way; the % refers to the signal ratio)
How it was run: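 Read-out: LiveBLAzer B/G FRET substrate fluorescence after 2 h at room temperature, following 16 h compound treatment at 37 C of HepG2 cells carrying an ARE-driven beta-lactamase reporter.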

[12] = biological target: Estrogen receptor (Homo sapiens) (UniProt P03372); test: qHTS assay to identify small molecule agonists of the estrogen receptor alpha (ER-alpha) signaling pathway (AID 743075; calls by dose curve; further: potency means the concentration at half of the fitted maximal effect); details: HEK293 ER-alpha-UAS-bla, beta-lactamase FRET ratio, 18 h; activation: at 70.1 µM (top of the series)
Chain of Estrogen receptor (Homo sapiens) (P03372 whole entry, looked up): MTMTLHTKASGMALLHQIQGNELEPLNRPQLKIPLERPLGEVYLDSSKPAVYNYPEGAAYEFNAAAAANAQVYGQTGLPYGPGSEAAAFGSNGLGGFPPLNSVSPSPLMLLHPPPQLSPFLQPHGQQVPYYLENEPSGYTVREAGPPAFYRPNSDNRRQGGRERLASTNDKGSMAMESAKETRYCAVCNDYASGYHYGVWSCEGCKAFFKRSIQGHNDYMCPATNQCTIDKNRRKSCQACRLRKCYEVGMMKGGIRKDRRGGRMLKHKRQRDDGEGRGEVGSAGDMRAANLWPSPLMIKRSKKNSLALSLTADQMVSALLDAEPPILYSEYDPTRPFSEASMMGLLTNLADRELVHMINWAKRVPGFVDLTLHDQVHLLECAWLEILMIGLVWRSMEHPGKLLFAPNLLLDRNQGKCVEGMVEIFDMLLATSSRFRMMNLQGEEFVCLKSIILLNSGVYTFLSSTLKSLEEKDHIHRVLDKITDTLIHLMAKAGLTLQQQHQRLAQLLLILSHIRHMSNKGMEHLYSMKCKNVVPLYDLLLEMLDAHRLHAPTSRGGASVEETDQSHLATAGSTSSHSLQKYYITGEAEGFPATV

[13] = biological target: Peroxisome proliferator-activated receptor gamma (Homo sapiens) (UniProt P37231); test: qHTS assay to identify small molecule antagonists of the peroxisome proliferator-activated receptor gamma (PPARg) signaling pathway (AID 743191; calls by dose curve; further: nearly all actives have a fitted effect of over 30% in size)
How it was run: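 GeneBLAzer PPARg UAS-bla HEK293H cells carrying a UAS-driven beta-lactamase reporter were plated at 3000 cells/well, preincubated 5 h at 37C, then given compound for 17 h at 37C; LiveBLAzer B/G FRET substrate was read after 1 h at room temperature.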

[14] = qHTS assay for small molecule agonists of the antioxidant response element (ARE) signaling pathway - cell viability counter screen (AID 743203; calls by dose curve; further: nearly all actives have a fitted effect of over 55% in size; further: potency means the concentration at half of the fitted maximal effect)
How it was run: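 Compounds in DMSO were pinned onto ARE-bla HepG2 cells plated 5 hrs earlier at 2,000 cells/well. Sixteen hours later at 37C/5% CO2, CellTiter-Glo was added and luminescence measured after 30 min at room temperature.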

[15] = qHTS assay for small molecule activators of the heat shock response signaling pathway - cell viability counter screen (AID 743209); further: nearly all actives have a fitted effect of over 50% in size; further: potency means the concentration at half of the fitted maximal effect
How it was run: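 Counter screen for cytotoxicity in HeLa HSE-bla reporter cells. Treatment was 5 h at 37 C; viability was detected by luminescent ATP assay (CellTiter-Glo) in the same wells as the beta-lactamase read.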

[16] = biological target: Estrogen receptor (Homo sapiens) (UniProt P03372); test: qHTS assay to identify small molecule antagonists of the estrogen receptor alpha (ER-alpha) signaling pathway (AID 743069; active means well fitted curve in the direction sought with a large enough effect in the signal ratio in the repeat runs, not every such curve was filed as active; inconclusive means weak or mixed curves, or effect the other way; inactive means no such curve, though single readings can be large or run the other way; the % refers to the signal ratio; further: potency means the concentration at half of the fitted maximal effect)
How it was run: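 HEK293 cells stably carrying an ER-alpha-UAS-bla beta-lactamase reporter were pre-cultured overnight in 2% charcoal-stripped FBS medium. Test compounds in DMSO were added together with 17beta-estradiol for 18 hr at 37C. Read-out was fluorescence after 2 hr with LiveBLAzer B/G FRET substrate at room temperature.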

[17] = qHTS assay for small molecule activators of the heat shock response signaling pathway (AID 743210; active means well fitted activation curve with a large enough effect in the signal ratio in the repeat runs, with a control signal flat, not every such curve was filed as active; inconclusive means weak or mixed curves; the % refers to the signal ratio)
How it was run: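 HSE-bla HeLa cells (beta-lactamase reporter under heat shock response elements) were exposed to compounds for 5 h at 37 C, then loaded with LiveBLAzer B/G FRET substrate for 2.5 h at room temperature before fluorescence reading.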

[18] = biological target: Estrogen receptor (Homo sapiens) (UniProt P03372); test: qHTS assay to identify small molecule agonists of the estrogen receptor alpha (ER-alpha) signaling pathway using the BG1 cell line (AID 743079); details: BG1Luc4E2 cells, ERE-luciferase agonist, 22 h; at 70.3 µM (top of the series); further: nearly all actives have a fitted effect of over 20% in size

Row | Compound | Potency [1] | Potency [2] | Potency [3] | Potency [4] | Potency [5] | Potency (Aromatase (Homo sapiens)) | Potency [6] | Potency [7] | Potency [8] | Potency [9] | Potency [10] | Potency [11] | Potency [12] | Potency [13] | Potency [14] | Potency [15] | Potency [16] | Potency [17] | activation [18] [%]
1 | C/C=C(\C)C(=O)OCc1ccccc1 | inactive | inactive | inactive | inactive | inactive | inactive | inactive | inactive | inactive | inactive | inactive | inactive |  |  |  |  |  |  | 
2 | CCCCCCC[N+](CC)(CC)CCCCc1ccc(Cl)cc1 | inactive | 12.7 µM (active) | inactive | 8.11 µM (active) | inactive |  | inactive |  | inactive | inactive | inactive |  | inactive | inactive | inactive | inactive |  |  | 
3 | COc1cc(-c2nc(NC(=O)c3cc4cc(C)cc(C)c4n3CC(=O)O)sc2CCC2CCCCC2)c(OC)cc1Cl | 12.5 µM (active) | 11.2 µM (active) | inactive | 28.3 µM (active) | inactive | 25 µM (active) |  | inactive | inactive | 35.7 µM (active) | 8.96 µM (active) |  |  |  | 14.1 µM (active) |  | 3.57 µM [inconclusive] (active) |  | 
4 | CO[Si](CCCNc1ccccc1)(OC)OC | inactive | inactive | inactive | inactive | inactive | inactive | inactive | inactive | inactive | inactive | inactive |  |  |  |  | inactive |  | inactive | 
5 | C[n+]1ccn(Cc2ccccc2)c1 | inactive | inactive | inactive |  | inactive | inactive |  |  | inactive | inactive | inactive |  | inactive |  | inactive | inactive | inactive | inactive | 
6 | C=CC(=O)OCC(CO)(COC(=O)C=C)COC(=O)C=C | 2.44 µM (active) and 2.17 µM (active) | 1.73 µM (active) and 1.72 µM (active) | inactive | 39 µM (active) and 49 µM (active) | 27.4 µM (active) and 27.3 µM (active) | 2.74 µM (active) and 5.45 µM (active) | 2.18 µM (active) and 4.86 µM (active) |  | 13.7 µM (active) and 27.3 µM (active) |  | 11 µM (active) and 4.36 µM (active) |  | 13.9 µM [inconclusive] (active) and 12.3 µM [inconclusive] (active) |  | 61.3 µM (active) and 30.6 µM (active) | 3.9 µM (active) and 2.45 µM (active) |  |  | 
7 | C[C@]12CCC(=O)C=C1CC[C@@H]1[C@@H]2[C@@H](O)C[C@@]2(C)[C@H]1CC[C@]2(O)C(=O)COC(=O)CCC(=O)O | inactive | inactive | inactive | inactive |  | inactive | inactive | inactive | inactive | inactive | inactive |  | inactive |  | inactive | inactive |  |  | 9.99
